# Several values for one entry are separate records, joined by “and”; a condition that tells them apart may be missing. Identical values can stand only once. Records with an inconclusive call do not appear. Where a call stands in place of a potency, no number is given. Activity calls are given as the source filed them. Unless noted, calls come from the whole dose curve; as a rule, active = well fitted curve in the direction sought with a large enough effect; inconclusive = small, poorly fitted or top-dose-only effect, or another doubt; inactive = no such curve, though single readings can be large; an effect the other way counts as inactive or inconclusive.
# Assays:
# [1] = Validation screen for small molecules that induce genotoxicity in human embryonic kidney (HEK293T) cells expressing luciferase-tagged ELG1 (AID 493106); note: potency is the fitted concentration of half-maximal effect
# How it was run: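 Luminescence from an ELG1-luciferase fusion serves as the read-out, rising when genetic stress elevates ELG1 protein. HEK293T reporter cells (2,000 per well) received 23 nL compound, incubated 16 hr at 37 °C, then ONE-Glo for 30 min at room temperature.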
# [2] = molecular target: ATPase family AAA domain-containing protein 5 (Homo sapiens) (UniProt Q96QE3); test: Validation screen for small molecules that inhibit ELG1-dependent DNA repair in human embryonic kidney (HEK293T) cells expressing luciferase-tagged ELG1 (AID 493107); note: nearly all actives have a fitted effect of over 70% in size; note: potency is the fitted concentration of half-maximal effect
# ATPase family AAA domain-containing protein 5 (Homo sapiens), sequence (Q96QE3 whole entry, looked up, the tested form may be a part): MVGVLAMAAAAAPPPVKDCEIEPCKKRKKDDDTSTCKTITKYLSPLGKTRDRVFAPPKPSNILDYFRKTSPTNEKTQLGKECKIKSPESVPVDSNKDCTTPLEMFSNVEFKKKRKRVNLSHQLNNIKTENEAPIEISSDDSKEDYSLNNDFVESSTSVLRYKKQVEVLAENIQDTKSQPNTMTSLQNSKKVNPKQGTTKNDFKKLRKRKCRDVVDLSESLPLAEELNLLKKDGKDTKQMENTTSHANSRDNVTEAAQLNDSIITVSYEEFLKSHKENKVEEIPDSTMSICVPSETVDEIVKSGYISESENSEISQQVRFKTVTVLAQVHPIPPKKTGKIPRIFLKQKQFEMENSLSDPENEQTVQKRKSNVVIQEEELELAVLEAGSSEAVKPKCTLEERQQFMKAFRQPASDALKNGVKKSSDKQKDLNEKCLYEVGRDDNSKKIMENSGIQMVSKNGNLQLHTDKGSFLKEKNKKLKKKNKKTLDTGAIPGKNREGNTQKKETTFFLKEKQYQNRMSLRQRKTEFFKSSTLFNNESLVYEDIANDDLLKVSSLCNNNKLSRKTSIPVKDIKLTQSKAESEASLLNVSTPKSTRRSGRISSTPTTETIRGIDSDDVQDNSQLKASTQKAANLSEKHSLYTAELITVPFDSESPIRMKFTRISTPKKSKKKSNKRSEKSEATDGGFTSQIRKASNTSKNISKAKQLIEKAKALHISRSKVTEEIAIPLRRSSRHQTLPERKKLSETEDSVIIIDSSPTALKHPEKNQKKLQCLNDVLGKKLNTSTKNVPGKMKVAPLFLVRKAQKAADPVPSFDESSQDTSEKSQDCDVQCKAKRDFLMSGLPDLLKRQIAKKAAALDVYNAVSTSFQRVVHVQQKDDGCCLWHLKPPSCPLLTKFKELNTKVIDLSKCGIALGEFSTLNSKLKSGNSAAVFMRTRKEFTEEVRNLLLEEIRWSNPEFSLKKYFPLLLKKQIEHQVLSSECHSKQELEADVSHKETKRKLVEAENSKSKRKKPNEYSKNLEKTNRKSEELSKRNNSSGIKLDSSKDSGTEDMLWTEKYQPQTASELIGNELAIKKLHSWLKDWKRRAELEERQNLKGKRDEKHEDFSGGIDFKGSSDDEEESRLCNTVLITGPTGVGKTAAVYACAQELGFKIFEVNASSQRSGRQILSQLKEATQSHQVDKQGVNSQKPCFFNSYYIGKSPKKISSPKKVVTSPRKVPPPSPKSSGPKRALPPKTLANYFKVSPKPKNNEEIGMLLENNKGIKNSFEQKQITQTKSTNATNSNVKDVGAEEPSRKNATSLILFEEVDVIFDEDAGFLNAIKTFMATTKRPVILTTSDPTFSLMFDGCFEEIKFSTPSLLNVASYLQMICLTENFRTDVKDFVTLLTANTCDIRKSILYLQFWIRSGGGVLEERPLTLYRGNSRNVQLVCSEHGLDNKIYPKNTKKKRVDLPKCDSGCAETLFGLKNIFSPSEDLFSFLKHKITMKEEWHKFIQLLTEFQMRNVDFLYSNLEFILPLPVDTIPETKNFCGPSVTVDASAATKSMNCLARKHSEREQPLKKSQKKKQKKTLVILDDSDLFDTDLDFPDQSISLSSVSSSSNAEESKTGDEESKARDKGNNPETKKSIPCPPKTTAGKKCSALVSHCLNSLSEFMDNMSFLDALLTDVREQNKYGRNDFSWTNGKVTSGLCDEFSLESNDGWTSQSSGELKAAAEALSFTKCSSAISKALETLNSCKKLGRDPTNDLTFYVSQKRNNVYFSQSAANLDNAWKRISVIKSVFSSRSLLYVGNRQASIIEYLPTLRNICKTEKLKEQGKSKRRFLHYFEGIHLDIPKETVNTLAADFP
# How it was run: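 Luminescence from ONE-Glo, developed 30 min at room temperature, served as read-out of ELG1-luciferase levels. Beforehand, reporter HEK293T cells received 5-fluorouridine plus test compound for 16 hr at 37 °C.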
# [3] = molecular target: Thyrotropin-releasing hormone receptor (Homo sapiens) (UniProt P34981); test: qHTS for Small Molecule Agonists and Allosteric Enhancers of Human TRH Receptor: Validation Screen for Agonists (AID 493127;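 active = calcium activation more than 3 SD above the typical response in the agonist read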;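 note: intracellular calcium rise by fluo-8 fluorescence before TRH EC20 addition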); details: TRH receptor agonist cell assay; at 2 µM; stronger effect = higher value
# Thyrotropin-releasing hormone receptor (Homo sapiens), sequence (P34981 whole entry, looked up): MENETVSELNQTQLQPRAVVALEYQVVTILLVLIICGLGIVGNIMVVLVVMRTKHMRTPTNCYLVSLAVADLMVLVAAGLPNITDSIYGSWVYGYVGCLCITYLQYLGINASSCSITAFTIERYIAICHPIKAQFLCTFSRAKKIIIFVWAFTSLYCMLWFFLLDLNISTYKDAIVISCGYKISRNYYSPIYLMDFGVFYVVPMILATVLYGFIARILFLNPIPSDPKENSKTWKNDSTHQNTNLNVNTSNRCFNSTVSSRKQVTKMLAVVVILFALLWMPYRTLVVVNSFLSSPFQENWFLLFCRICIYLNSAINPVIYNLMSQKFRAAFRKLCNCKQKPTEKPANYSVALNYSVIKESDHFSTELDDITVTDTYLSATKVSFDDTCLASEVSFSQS
# How it was run: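 Cells 2000/well, 10% FCS, 18 h 33.5C/5% CO2 → fluo-8 Ca dye, RT 30 min–1.5 h → FDSS baseline 10 × 1 s → compound added → 230 cycles (1 s/cycle) agonist mode. TRH controls.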
# [4] = Nrf2 qHTS screen for inhibitors: Validation (AID 493153; active = well fitted inhibition curve with a large enough effect in the main read-out, with a control signal flat, not every such curve was filed as active); details: Potency: luciferase luminescence; viability change: measured here: cytotoxicity max response
# How it was run: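 Luminescence from an ARE-firefly luciferase reporter in A549 cells gives Nrf2 inhibition; an earlier CellTiter-Fluor fluorescent read flags cytotoxicity. Cells in 5% FBS OPTI-MEM received compound dilution series for 18-24 h at 37°C.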
# [5] = Validation screen for small molecules that induce DNA re-replication in SW480 colon adenocarcinoma cells (AID 504364)
# How it was run: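 250 cells/well; compound pinned in; 48 hr, 37 C, 5% CO2; Hoechst added, 40 min; nuclear fluorescence imaged, 405 ex / 500-530 em; re-replication scored as increase in high-intensity nuclei.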
# [6] = molecular target: Peptidyl-prolyl cis-trans isomerase NIMA-interacting 1 (Homo sapiens) (UniProt Q13526); test: qHTS Validation Assay to Find Inhibitors of Pin1 (AID 504536; active = well fitted inhibition curve with a large enough effect in the polarisation, with a control signal flat, not every such curve was filed as active; the % refers to the polarisation; note: potency is the fitted concentration of half-maximal effect)
# Peptidyl-prolyl cis-trans isomerase NIMA-interacting 1 (Homo sapiens), sequence (Q13526 whole entry, looked up): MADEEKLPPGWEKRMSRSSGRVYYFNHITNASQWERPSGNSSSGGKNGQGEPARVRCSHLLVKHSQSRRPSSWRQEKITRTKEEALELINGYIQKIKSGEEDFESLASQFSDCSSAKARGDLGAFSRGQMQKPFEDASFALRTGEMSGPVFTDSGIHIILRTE
# How it was run: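 Fluorescence polarization competition: compounds (titration) displace HiFluor-488-labeled Pin1-1b peptide from Pin1 (0.3 uM final) in pH 7.5 HEPES buffer with DTT, 10 min at room temperature; %Activity normalized to no-enzyme wells, curves fitted.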
# [7] = molecular target: Ubiquitin carboxyl-terminal hydrolase 1 (Homo sapiens) (UniProt O94782); test: Inhibitors of USP1/UAF1: Pilot qHTS (AID 504865); note: nearly all actives have a fitted effect of over 35% in size; note: potency is the fitted concentration of half-maximal effect
# Ubiquitin carboxyl-terminal hydrolase 1 (Homo sapiens), sequence (O94782 whole entry, looked up): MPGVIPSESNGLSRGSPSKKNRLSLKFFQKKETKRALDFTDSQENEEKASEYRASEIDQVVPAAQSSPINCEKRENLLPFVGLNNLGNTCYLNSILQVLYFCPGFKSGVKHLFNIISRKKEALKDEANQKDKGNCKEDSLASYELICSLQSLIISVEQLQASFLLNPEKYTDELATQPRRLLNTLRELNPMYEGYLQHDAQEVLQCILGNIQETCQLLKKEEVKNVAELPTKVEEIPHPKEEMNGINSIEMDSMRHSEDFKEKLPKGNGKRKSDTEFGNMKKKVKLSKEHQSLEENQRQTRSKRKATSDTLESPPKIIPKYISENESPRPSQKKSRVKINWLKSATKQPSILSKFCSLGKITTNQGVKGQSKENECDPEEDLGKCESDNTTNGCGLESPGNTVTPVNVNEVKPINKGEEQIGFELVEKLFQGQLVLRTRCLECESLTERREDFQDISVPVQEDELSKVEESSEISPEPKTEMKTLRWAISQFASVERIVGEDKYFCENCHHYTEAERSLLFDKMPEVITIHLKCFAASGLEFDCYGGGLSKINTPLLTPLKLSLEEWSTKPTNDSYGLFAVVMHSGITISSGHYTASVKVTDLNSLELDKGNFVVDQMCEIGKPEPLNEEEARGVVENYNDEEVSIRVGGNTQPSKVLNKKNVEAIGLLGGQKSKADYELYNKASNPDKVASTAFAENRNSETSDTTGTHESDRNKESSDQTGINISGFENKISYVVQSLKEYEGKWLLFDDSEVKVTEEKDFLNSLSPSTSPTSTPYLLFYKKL
# How it was run: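 USP1/UAF1 complex at 1 nM preincubated 15 min at room temperature with compound, then Ub-Rho substrate added at 150 nM final. Fluorescence (480/540 nm) read kinetically in 50 mM HEPES pH 7.8, 0.5 mM EDTA, 1 mM TCEP, 0.1 mg/ml BSA, 0.01% Tween-20.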
# [8] = molecular target: Bile acid receptor (Homo sapiens) (UniProt Q96RI1); test: qHTS assay for small molecule antagonists of farnesoid X receptor signaling (AID 588526; calls by dose curve)
# How it was run: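 Antagonist mode: titrated compounds tested against chenodeoxycholic acid stimulation (normalized to 50 uM CDCA and DMSO) in GeneBLAzer HEK293T cells for 16 h. Beta-lactamase read by CCF4 fluorescence; IC50 from Hill fits.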
# [9] = qHTS for Inhibitors of Cell Surface uPA Generation: Validation Assay (AID 493164)
# How it was run: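 RAW 264.7 cells (4000/well) were plated overnight, then exposed for 18 h at 37 C, 5% CO2 to compounds in a 7-point 1:5 titration (2.45 nM–38.3 uM final). Intracellular ATP was read by ATP-Lite luminescence.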
# [10] = molecular target: Galactokinase (Homo sapiens) (UniProt P51570); test: qHTS Validation Assay for Inhibitors of Human Galactokinase (GALK) (AID 493189)
# Galactokinase (Homo sapiens), sequence (P51570 whole entry, looked up): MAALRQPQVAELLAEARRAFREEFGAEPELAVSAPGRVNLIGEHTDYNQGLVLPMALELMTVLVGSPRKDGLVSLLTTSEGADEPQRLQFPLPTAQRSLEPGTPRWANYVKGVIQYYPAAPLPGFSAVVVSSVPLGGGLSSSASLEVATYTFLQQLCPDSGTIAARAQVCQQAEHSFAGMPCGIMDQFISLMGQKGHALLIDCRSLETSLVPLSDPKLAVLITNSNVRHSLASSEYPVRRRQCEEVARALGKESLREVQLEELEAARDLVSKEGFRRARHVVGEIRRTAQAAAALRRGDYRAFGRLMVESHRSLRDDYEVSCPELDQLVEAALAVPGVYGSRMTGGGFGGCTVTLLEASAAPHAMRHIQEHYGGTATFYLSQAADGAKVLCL
# How it was run: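 GALK (5 nM) with 35 uM ATP and 100 uM galactose in HEPES pH 8.0 with MgCl2, NaCl, DTT and BSA. Reaction ran 1 h at room temperature. Residual ATP read by Kinase-Glo Plus luminescence.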
# [11] = molecular target: Phosphoglycerate kinase, glycosomal (Trypanosoma brucei brucei) (UniProt P07378); test: qHTS Validation Assay to Find Inhibitors of Phosphoglycerate Kinase (AID 504547); note: potency is the fitted concentration of half-maximal effect
# Phosphoglycerate kinase, glycosomal (Trypanosoma brucei brucei), sequence (P07378 whole entry, looked up): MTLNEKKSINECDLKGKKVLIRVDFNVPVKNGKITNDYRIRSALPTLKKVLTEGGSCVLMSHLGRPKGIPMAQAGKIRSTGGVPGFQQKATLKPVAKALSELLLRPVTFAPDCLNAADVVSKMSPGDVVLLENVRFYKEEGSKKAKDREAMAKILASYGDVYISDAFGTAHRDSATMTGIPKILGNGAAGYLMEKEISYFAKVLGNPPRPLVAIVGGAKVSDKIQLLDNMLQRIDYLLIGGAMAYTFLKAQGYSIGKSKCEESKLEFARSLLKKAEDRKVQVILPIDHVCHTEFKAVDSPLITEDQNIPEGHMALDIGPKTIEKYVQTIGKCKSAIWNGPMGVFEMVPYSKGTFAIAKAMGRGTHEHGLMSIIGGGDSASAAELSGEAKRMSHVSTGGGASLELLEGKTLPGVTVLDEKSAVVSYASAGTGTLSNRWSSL
# How it was run: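 PGK activity was coupled to GAPDH (100nM final), which generates the unstable substrate 1,3-bisphosphoglycerate in-well. Reactions ran 60 minutes at room temperature in 100mM TEA pH 7.6, 5mM MgCl2, 0.01% Tween-20, then Kinase-Glo Plus luminescence was read.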
# [12] = molecular target: phosphoglycerate mutase (Leishmania major) (UniProt Q4Q090); test: qHTS Validation Assay to Find Inhibitors of Phosphoglycerate Mutase (AID 504548); details: Potency: inhibition qHTS; note: series mostly up to about 58 µM
# phosphoglycerate mutase (Leishmania major), sequence (Q4Q090 1-553): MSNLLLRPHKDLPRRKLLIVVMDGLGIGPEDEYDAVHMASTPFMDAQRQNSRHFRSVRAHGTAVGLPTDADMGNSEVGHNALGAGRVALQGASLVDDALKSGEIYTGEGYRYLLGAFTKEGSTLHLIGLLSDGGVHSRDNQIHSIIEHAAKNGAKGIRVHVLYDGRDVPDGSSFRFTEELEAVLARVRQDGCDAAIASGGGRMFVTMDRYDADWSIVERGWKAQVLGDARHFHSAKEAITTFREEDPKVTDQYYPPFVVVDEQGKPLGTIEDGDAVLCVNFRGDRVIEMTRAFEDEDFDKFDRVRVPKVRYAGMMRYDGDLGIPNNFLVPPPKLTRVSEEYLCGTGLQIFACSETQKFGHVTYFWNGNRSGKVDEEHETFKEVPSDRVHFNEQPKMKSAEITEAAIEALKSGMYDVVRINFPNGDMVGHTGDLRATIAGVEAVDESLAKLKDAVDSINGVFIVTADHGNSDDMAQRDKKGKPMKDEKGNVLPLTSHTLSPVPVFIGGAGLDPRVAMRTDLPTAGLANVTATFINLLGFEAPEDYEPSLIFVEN
# How it was run: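 Lm PGAM at 1.25 nM final with substrate in 100 mM TEA pH 7.6, 5 mM MgCl2, 0.01% Tween-20; 45 min at room temperature. Kinase-GloPlus added, 10 min, end-point luminescence read.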
# [13] = qHTS for Inhibitors of ATXN expression: Validation of Cytotoxic Assay (AID 588349)
# How it was run: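 Read-out: ATP-based luminescence (CellTiter Glo) reflecting viability of HEK293 cells after 72 hr incubation at 37 degrees C with a concentration series of each compound.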
# [14] = qHTS for Inhibitors of ATXN expression: Validation (AID 588378); note: series mostly up to about 57 µM; nearly all actives have a fitted effect of over 75% in size
# How it was run: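 HEK293 cells carrying ATXN2-firefly luciferase reporter, treated with compound 24 h at 37 °C. Viability read first by CellTiter-Fluor (405/525 nm), then reporter expression by Bright-Glo luminescence; controls were a known ATXN2 expression inhibitor and a luciferase inhibitor.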
# [15] = molecular target: DNA dC->dU-editing enzyme APOBEC-3G (Homo sapiens) (UniProt Q9HC16); test: qHTS for inhibitors of Vif-A3G interactions: Validation (AID 588379)
# DNA dC->dU-editing enzyme APOBEC-3G (Homo sapiens), sequence (Q9HC16 whole entry, looked up): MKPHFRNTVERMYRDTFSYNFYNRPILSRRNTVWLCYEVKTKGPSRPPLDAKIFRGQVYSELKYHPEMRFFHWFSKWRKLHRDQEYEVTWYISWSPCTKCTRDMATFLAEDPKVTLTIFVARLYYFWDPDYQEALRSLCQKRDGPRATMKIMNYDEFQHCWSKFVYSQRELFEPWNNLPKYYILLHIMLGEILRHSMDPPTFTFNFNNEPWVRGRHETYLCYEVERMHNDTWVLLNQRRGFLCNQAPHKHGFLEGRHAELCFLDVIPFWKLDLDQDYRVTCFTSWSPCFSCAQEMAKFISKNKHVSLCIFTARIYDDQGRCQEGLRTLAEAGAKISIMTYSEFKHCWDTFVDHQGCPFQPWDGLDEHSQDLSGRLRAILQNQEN
# How it was run: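 HeLa cells stably expressing Vif and A3G-eYFP, 700 cells/well, incubated overnight at 37 deg C, then exposed to compound overnight at 37 deg C. Inhibition of Vif-mediated degradation read as increased yellow fluorescence (Ex 488/Em 500-530) by laser-scanning cytometry.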
SMILES,Potency [1],Potency [2],activation [3],Potency [4],viability change [4] [%],Potency [5],Potency [6],Potency [7],outcome [8],outcome [9],Potency [10],Potency [11],Potency [12],Potency [13],Potency [14],Potency [15]
CC(C)NCC(O)COc1cccc2ccccc12 (centres undefined),inactive,inactive,2.25% (inactive),inactive,6.42,inactive,inactive,inactive,inactive,,,,,,,
O=c1[nH]c2cc(C(F)(F)F)ccc2n1-c1cc(C(F)(F)F)ccc1O,inactive,inactive,1.88% (inactive),inactive,-2.14,inactive,inactive,,,inactive,inactive,inactive,inactive,inactive,inactive,
Cn1c(=O)c2[nH]c(-c3ccccc3)nc2n(C)c1=O,inactive,inactive,0.875% (inactive),,,inactive,inactive,inactive,,inactive,inactive,inactive,inactive,inactive,inactive,
C[C@@H](NC(=O)/C(C#N)=C/c1ccc(O)c(O)c1)c1ccccc1,inactive,inactive,0.938% (inactive),,,inactive,inactive,inactive,,inactive,inactive,inactive,inactive,,inactive,inactive
NCCCCCCCCCCN,inactive,inactive,0.938% (inactive),,,inactive,inactive,inactive,,inactive,inactive,inactive,inactive,,inactive,
CCCN(CC1CC1)c1nc(C)nc(Nc2c(Cl)cc(Cl)cc2Cl)c1Cl,inactive,inactive,-7.44% (inactive),,,inactive,inactive,inactive,,inactive,inactive,inactive,inactive,,inactive,inactive
CCCCN1CCC(n2c(=O)[nH]c3ccccc32)CC1,inactive,inactive,1% (inactive),inactive,-4.5,inactive,inactive,inactive,,inactive,inactive,inactive,inactive,,inactive,
O=C(Nc1cccc(C(=O)Nc2ccc(S(=O)(=O)O)c3cc(S(=O)(=O)O)cc(S(=O)(=O)O)c23)c1)Nc1cccc(C(=O)Nc2ccc(S(=O)(=O)O)c3cc(S(=O)(=O)O)cc(S(=O)(=O)O)c23)c1,inactive,inactive,0.875% (inactive),inactive,-3.71,inactive,6.75 µM (active),28.2 µM (active) and 12.6 µM (active),,inactive,inactive,,inactive,inactive,inactive,inactive
CC12C(=O)OC(=O)C1(C)C1CCC2O1 (centres undefined),2.91 µM (active),14.6 µM (active),-0.25% (inactive),,,inactive,inactive,inactive,,inactive,inactive,inactive,inactive,,,inactive
C=CC(=O)c1ccc(CCCCCC)cc1,inactive,inactive,,,,,inactive,56.2 µM (active),,inactive,,inactive,inactive,inactive,inactive,
O=C(O)CC1CC(c2ccccc2)=NO1 (centres undefined),inactive,inactive,,inactive,12.6,,inactive,inactive,,inactive,,inactive,inactive,inactive,inactive,
OCC1O[C@H]([S-])[C@H](O)[C@@H](O)[C@@H]1O.[Au+] (some centres undefined),inactive,inactive,,inactive,-19.1,,4.26 µM (active),inactive,,inactive,,8.49 µM (active),inactive,,,
Cc1nc2sccn2c(=O)c1CCN1CCC(=C(c2ccccc2)c2ccc(F)cc2)CC1,inactive,inactive,,inactive,0.941,,inactive,,,inactive,,inactive,inactive,,inactive,inactive
O=C1NC(O)=NC1(c1ccccc1)c1ccccc1,inactive,inactive,0.125% (inactive),,,inactive,,inactive,,,inactive,inactive,inactive,,,
COc1ccc2c(c1)CCC1C2CC[C@@]2(C)C1CC[C@@H]2NCCCCCCN1C(=O)CCC1=O (some centres undefined),inactive,25.9 µM (active),,,,,inactive,inactive,,inactive,,inactive,inactive,,,
CC(C)NC[C@@H](O)c1ccc(O)c(O)c1,inactive,inactive,,inactive,0.444,,,inactive,,inactive,,inactive,inactive,,,

# Source: PubChem BioAssay (NCATS)
